# “And” between values parts separate entries of the source, which are not always exact repeats. Equal values may be shown once. Inconclusive results are not listed. A call without a number means that no potency is given here. The source holds several records for some structures; these can differ, active in one and inactive in another. The source made the active and inactive calls. Calls follow the shape of the dose curve; as a rule, active = well fitted curve in the direction sought with a large enough effect; inconclusive = small, poorly fitted or top-dose-only effect, or another doubt; inactive = no such curve, though single readings can be large; an effect the other way counts as inactive or inconclusive.
# Columns and labels:
# [1] = molecular target: Glutathione peroxidase 1 (Homo sapiens) (UniProt P07203); assay: Primary qHTS Assay for Inhibitors of Recombinant Selenoprotein Glutathione Peroxidase 1 (GPX1) (AID 1845191); also: nearly all actives have a fitted effect of over 65% in size; also: potency is read from the fitted curve at half-maximal effect
# Chain of Glutathione peroxidase 1 (Homo sapiens) (P07203 whole entry, looked up): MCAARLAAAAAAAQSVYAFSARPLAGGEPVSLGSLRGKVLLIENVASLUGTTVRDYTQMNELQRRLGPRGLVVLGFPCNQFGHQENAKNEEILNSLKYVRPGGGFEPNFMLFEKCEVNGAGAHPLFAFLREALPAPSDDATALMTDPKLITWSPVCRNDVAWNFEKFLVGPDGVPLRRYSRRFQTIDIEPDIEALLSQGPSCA
# In short: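 GR-coupled readout: NADPH consumption tracked by fluorescence, ex 340/em 450 nm, at t=0 and after 15 min at RT. Final mix 10 nM GPX1, 1 mM GSH, 0.5 mM CHP, 0.5 mM NADPH, 100 nM GR, 0.01% BSA, following 30 min enzyme–compound preincubation.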
# [2] = molecular target: Phospholipid hydroperoxide glutathione peroxidase GPX4 (Homo sapiens) (UniProt P36969); assay: Primary qHTS Assay for Inhibitors of Recombinant Selenoprotein Glutathione Peroxidase 4 (GPX4) (AID 1845192); also: nearly all actives have a fitted effect of over 65% in size; also: potency is read from the fitted curve at half-maximal effect
# Chain of Phospholipid hydroperoxide glutathione peroxidase GPX4 (Homo sapiens) (P36969 whole entry, looked up): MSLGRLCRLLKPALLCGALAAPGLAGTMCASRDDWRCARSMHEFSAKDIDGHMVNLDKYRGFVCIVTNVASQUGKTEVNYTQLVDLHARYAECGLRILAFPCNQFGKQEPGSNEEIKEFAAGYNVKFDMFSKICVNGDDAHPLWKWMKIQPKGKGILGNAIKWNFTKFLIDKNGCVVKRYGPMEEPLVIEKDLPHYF
# In short: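 Steps: GPX4 plus compound, 30 min RT; add GR/GSH/NADPH master mix; start with cumene hydroperoxide; read 340/450 nm fluorescence at 0 and 15 min. Finals were 200 nM GPX4, 1 mM GSH, 0.5 mM CHP, 0.5 mM NADPH, 100 nM GR.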
# [3] = Quantitative High-Throughput drug screen in 47 multiple myeloma cell lines against the NCATS MIPE library collection: FR4_PLB cell viability assay (AID 1918924; also: nearly all actives have a fitted effect of over 35% in size)
# In short: (§1)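 We plated 500 myeloma cells per well, pinned in MIPE 4.0 compounds, and incubated for 48 hours at 37C. ATP was then quantified with CellTiter-Glo, with DMSO and media-only wells defining 100% and 0%.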
# [4] = Quantitative High-Throughput drug screen in 47 multiple myeloma cell lines against the NCATS MIPE library collection: ARP1_JJKsccF8 cell viability assay (AID 1918928; also: nearly all actives have a fitted effect of over 40% in size)
# In short: (§2)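 Viability screen: myeloma cells (500/well) incubated 48 h at 37 °C, humidified 5% CO2, with pinned library compounds; CellTiter-Glo added, luminescence read; DMSO wells set 100%, medium-only wells 0%.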
# [5] = Quantitative High-Throughput drug screen in 47 multiple myeloma cell lines against the NCATS MIPE library collection: ARD_JJKsccE7 cell viability assay (AID 1918929; also: potency is read from the fitted curve at half-maximal effect)
# In short: (§3)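 CellTiter-Glo ATP luminescence gave viability after 48 h compound treatment at 37C of 500 multiple myeloma cells per well. Normalisation used DMSO-only wells as 100% and media-only wells as 0% viability; primary qHTS of approved and investigational drugs.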
# [6] = Quantitative High-Throughput drug screen in 47 multiple myeloma cell lines against the NCATS MIPE library collection: Karpas620_DSMZ cell viability assay (AID 1918959); also: nearly all actives have a fitted effect of over 30% in size
# In short: as §1
# [7] = Quantitative High-Throughput drug screen in 47 multiple myeloma cell lines against the NCATS MIPE library collection: KMM1_JCRB cell viability assay (AID 1918960); also: nearly all actives have a fitted effect of over 30% in size; also: potency is read from the fitted curve at half-maximal effect
# In short: as §2
# [8] = Quantitative High-Throughput drug screen in 47 multiple myeloma cell lines against the NCATS MIPE library collection: JIM3_ECACC cell viability assay (AID 1918963; also: nearly all actives have a fitted effect of over 35% in size; also: potency is read from the fitted curve at half-maximal effect)
# In short: as §1
# [9] = Quantitative High-Throughput drug screen in 47 multiple myeloma cell lines against the NCATS MIPE library collection: Delta47_JCRB cell viability assay (AID 1918925; also: nearly all actives have a fitted effect of over 45% in size)
# In short: as §3
# [10] = Quantitative High-Throughput drug screen in 47 multiple myeloma cell lines against the NCATS MIPE library collection: AMO1_DSMZ cell viability assay (AID 1918927; also: nearly all actives have a fitted effect of over 30% in size; also: potency is read from the fitted curve at half-maximal effect)
# In short: as §3
# [11] = Quantitative High-Throughput drug screen in 47 multiple myeloma cell lines against the NCATS MIPE library collection: INA6_PLB cell viability assay (AID 1918965; also: nearly all actives have a fitted effect of over 55% in size; also: potency is read from the fitted curve at half-maximal effect)
# In short: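 Viability readout: CellTiter-Glo luminescence following 5 min room-temperature incubation with reagent. Prior exposure: 48 h, 37C, humidified 5% CO2, 500 cells per well.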
# [12] = Quantitative High-Throughput drug screen in 47 multiple myeloma cell lines against the NCATS MIPE library collection: EJM_DSMZ cell viability assay (AID 1918926; also: nearly all actives have a fitted effect of over 30% in size)
# In short: as §3
# [13] = Quantitative High-Throughput drug screen in 47 multiple myeloma cell lines against the NCATS MIPE library collection: JIM1_ECACC cell viability assay (AID 1918964)
# In short: as §3
# [14] = Quantitative High-Throughput drug screen in 47 multiple myeloma cell lines against the NCATS MIPE library collection: JJN3_DSMZ cell viability assay (AID 1918966; also: nearly all actives have a fitted effect of over 50% in size; also: potency is read from the fitted curve at half-maximal effect)
# In short: as §3
# [15] = Quantitative High-Throughput drug screen in 47 multiple myeloma cell lines against the NCATS MIPE library collection: KHM11_PLB cell viability assay (AID 1918962); also: nearly all actives have a fitted effect of over 35% in size; also: potency is read from the fitted curve at half-maximal effect
# In short: as §1
# [16] = molecular target: Luciferin 4-monooxygenase (Photinus pyralis) (UniProt P08659); assay: Primary firefly luciferase (FLuc) qHTS assay for identification of artifact compounds. (AID 1845220); also: series mostly up to about 54 µM; nearly all actives have a fitted effect of over 60% in size
# In short: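 D-luciferin and ATP (10 uM each, final) in Tris acetate buffer pH 7.6 were incubated with compounds for 15 min at room temperature. The reaction was started with 10 nM Photinus pyralis luciferase and luminescence read after 5 min. Percent inhibition was fitted to a 4-parameter Hill equation.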
# [17] = test system: Nanoluciferase (engineered Oplophorus gracilirostris luciferase); assay: Primary Nanoluciferase (NLuc) qHTS assay for identification of artifact compounds. (AID 1845222); also: series mostly up to about 54 µM
# In short: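 Diluted conditioned medium from NLuc-expressing S16 cells treated with compounds for 15 min at room temperature, then Nano-Glo substrate added; luminescence read after 5 min. Percent inhibition versus no-enzyme and DMSO controls fitted to 4-parameter Hill equation.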
# [18] = Primary redox qHTS assay for identification of artifact compounds. (AID 1845223)
# In short: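 Redox-cycling detection via DTT (250 uM final) oxidation coupled to Amplex Red (25 uM)/HRP (250 mU/mL) in HBSS. 15 min preincubation plus 30 min after DTT, room temperature. Ex/Em 525/598 nm; 4-parameter Hill fit against DMSO and 10 uM DA3003.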
smiles,measurement,setting,value
NNc1nncc2ccccc12,Potency,[1],inactive
same,Potency,[2],inactive
same,Potency,[3],inactive
same,Potency,[4],inactive
same,Potency,[5],inactive
same,Potency,[6],inactive
same,Potency,[7],inactive
same,Potency,[8],inactive
c1ccc2[nH]c(-c3cscn3)nc2c1,Potency,[1],inactive
same,Potency,[2],inactive
same,Potency,[9],inactive
same,Potency,[10],inactive
same,Potency,[4],inactive
same,Potency,[5],inactive
same,Potency,[7],inactive
same,Potency,[8],inactive
same,Potency,[11],inactive
CC1=C(C)C(=O)C(C(CCCCCC(=O)O)c2ccccc2)=C(C)C1=O (centres undefined),Potency,[1],inactive
same,Potency,[2],11.2 µM (active)
same,Potency,[3],inactive
same,Potency,[12],inactive
same,Potency,[6],inactive
COc1cc(C(C)=O)ccc1OCCCN1CCC(c2noc3cc(F)ccc23)CC1,Potency,[1],inactive
same,Potency,[2],inactive
same,Potency,[12],inactive
same,Potency,[8],inactive
same,Potency,[11],14.8 µM (active)
CC(S)C(=O)NCC(=O)O (centres undefined),Potency,[1],inactive
same,Potency,[2],inactive
same,Potency,[3],inactive
same,Potency,[12],inactive
same,Potency,[10],inactive
same,Potency,[4],inactive
same,Potency,[5],2.64 µM (active)
same,Potency,[8],inactive
same,Potency,[13],inactive
same,Potency,[14],inactive
CN(C)C(=O)COC(=O)Cc1ccc(OC(=O)c2ccc(N=C(N)N)cc2)cc1,Potency,[1],inactive
same,Potency,[2],inactive
same,Potency,[3],inactive
same,Potency,[4],inactive
same,Potency,[15],0.662 µM (active)
same,Potency,[11],1.48 µM (active)
Cn1c(NCCN(CCO)CCCc2ccc([N+](=O)[O-])cc2)cc(=O)n(C)c1=O,Potency,[1],inactive
same,Potency,[2],inactive
same,Potency,[12],inactive
same,Potency,[10],18.7 µM (active)
same,Potency,[4],inactive
Cc1c(OCC(F)(F)F)ccnc1CS(=O)c1nc2ccccc2[nH]1 (centres undefined),Potency,[1],inactive
same,Potency,[2],4.53 µM (active)
same,Potency,[3],inactive
same,Potency,[12],inactive
same,Potency,[4],inactive
same,Potency,[6],inactive
same,Potency,[7],20.9 µM (active)
same,Potency,[8],16.6 µM (active)
same,Potency,[14],2.64 µM (active)
CCCc1cc(=O)[nH]c(=S)[nH]1,Potency,[1],inactive
same,Potency,[2],inactive
same,Potency,[3],inactive
same,Potency,[12],inactive
same,Potency,[10],inactive
same,Potency,[4],inactive
same,Potency,[5],inactive
same,Potency,[7],inactive
same,Potency,[8],inactive
same,Potency,[13],inactive
CCc1nc(N)nc(N)c1-c1ccc(Cl)cc1,Potency,[1],inactive
same,Potency,[2],inactive
same,Potency,[9],inactive
same,Potency,[12],inactive
same,Potency,[10],1.48 µM (active)
same,Potency,[6],inactive
same,Potency,[15],inactive
same,Potency,[8],2.35 µM (active)
same,Potency,[13],inactive
same,Potency,[11],10.5 µM (active)
COCCCOc1ccnc(CS(=O)c2nc3ccccc3[nH]2)c1C (centres undefined),Potency,[1],inactive and 14.3 µM (active)
same,Potency,[16],inactive
same,outcome,[17],inactive
same,outcome,[18],inactive
same,Potency,[3],inactive
same,Potency,[9],inactive
same,Potency,[12],inactive
same,Potency,[10],inactive
same,Potency,[5],inactive
same,Potency,[6],inactive
same,Potency,[7],inactive
same,Potency,[15],inactive
same,Potency,[8],inactive
same,Potency,[11],inactive
COc1cc2nc(N3CCN(C(=O)C4CCCO4)CC3)nc(N)c2cc1OC (centres undefined),Potency,[1],inactive
same,Potency,[2],inactive
same,Potency,[9],inactive
same,Potency,[12],inactive
same,Potency,[6],inactive
same,Potency,[15],inactive
same,Potency,[8],inactive
same,Potency,[11],inactive
same,Potency,[14],inactive
CC(C)Oc1ccc2c(=O)c(-c3ccccc3)coc2c1,Potency,[1],inactive
same,Potency,[2],inactive
same,Potency,[9],inactive
same,Potency,[12],inactive
same,Potency,[10],inactive
same,Potency,[5],inactive
same,Potency,[15],inactive
same,Potency,[8],inactive
same,Potency,[13],inactive

# — PubChem BioAssay (NCATS)
